Most compounds without a hit are left out; they make up all but 1.4% or so of the library.
MenB inh: blocks the Mycobacterium tuberculosis MenB enzyme | P9WNP5 | MenB enzyme assay, absorbance read-out | inhibition, % (concentration not given with the values) | 100,000 tested, 0.43% active | AID 540299; in the data active means inhibition above about 21%, passing the limit was not always enough
Target sequence (P9WNP5 whole entry, looked up): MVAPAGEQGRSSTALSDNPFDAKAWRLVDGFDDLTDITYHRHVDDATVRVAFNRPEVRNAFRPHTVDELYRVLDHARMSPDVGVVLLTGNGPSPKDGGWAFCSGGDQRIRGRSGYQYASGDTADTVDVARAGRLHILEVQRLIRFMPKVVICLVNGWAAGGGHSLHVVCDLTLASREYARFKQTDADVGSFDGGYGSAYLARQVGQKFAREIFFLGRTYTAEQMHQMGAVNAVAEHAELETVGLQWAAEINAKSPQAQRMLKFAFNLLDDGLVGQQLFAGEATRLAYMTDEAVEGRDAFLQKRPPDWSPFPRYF
Mtb MbtI inh: inhibitors of Mycobacterium tuberculosis siderophore enzyme MbtI; inhibition, % (concentration not given with the values); 100,000 tested, 0.89% active; P9WFX0; purified MbtI enzyme, fluorescence intensity read-out; in the data active means inhibition mostly above about 56%, no sharp cut-off; inactive means mostly below about 77%
Polio RdRp inh: poliovirus RNA polymerase inhibition; AID 588519; % elongation, % (compound at 16.7 µg/mL); poliovirus polymerase elongation, fluorescence polarization; active compounds read low; P03300; 150,000 tested, 0.66% active; in the data active means % elongation below about 90%
AID504770: E. coli YBA685 growth inhibition, screen for V. cholerae RctB inhibitors | E. coli YBA685 rctB-dependent plasmid, OD600 growth, 3 h; active compounds read low | z-score (concentration not given with the values) | 130,000 tested, 0.27% active | AID 504770; in the data active means z-score below about -2, passing the limit was not always enough
Numbers stand for hits; . = inactive; / = no result given.

SMILES	MenB inh	Mtb MbtI inh	Polio RdRp inh	AID504770
COC(=O)C(CC(C)C)NC(=O)C1c2ccccc2Oc2ccccc21 (stereo not drawn)	/	/	/	.
COc1ccc(OC)c(N=C2SCCN2C(=O)CC2CCCC2)c1	.	.	.	.
O=C(Cc1nc2ccccc2[nH]1)c1cccs1	/	.	22.0	.
Cc1oc2c(c1C(=O)NCc1ccccc1)C(=O)c1ccccc1C2=O	.	.	.	.
Cc1ccccc1NC(=O)CCC(=O)O	.	.	.	.
Cc1ccc(NNC(=S)NC(=O)C2CC2)c(C)c1	.	95	.	.
CCN(CC)C(=O)c1sc(NC(=S)Nn2cnnc2)c(C(=O)OC)c1C	.	55	.	.
Nc1nc(SCC(=O)c2ccc(Cl)cc2)n[nH]1	/	/	/	-2.6
O=C(Nc1ccccc1C(=O)O)c1ccccc1	/	55.5	/	.
Cc1ccc(N2C(=O)c3ccccc3C2=O)cc1	.	.	.	.
CCOC(=O)c1ccc(N)cc1	.	.	.	.
COc1ccc(CNC(=O)CCC2CCCC2)cc1OC	.	.	.	.
CCOc1ccccc1NC(=O)C1CCCN(S(=O)(=O)c2c(C)[nH]c(=O)[nH]c2=O)C1 (stereo not drawn)	/	/	.	/
O=C1CC(N2CCCC2)C(=O)N1c1ccccc1 (stereo not drawn)	.	63	.	.
CC(C)CNS(=O)(=O)c1ccccc1	.	.	.	.
O=C(Oc1ccc(F)cc1)c1nsc(Cl)c1Cl	.	/	88	.
Cc1cc(NC(=O)CSc2ccccc2)no1	32	.	.	.
O=C1NC(=O)C(=Cc2ccc(Sc3ccc(Cl)cc3)o2)C(=O)N1	.	91.6	.	.
O=C1CC(n2nnnc2-c2ccccc2)C2COC1O2 (stereo not drawn)	.	/	.	.
c1ccc(CCc2nn3c(COc4ccccc4)nnc3s2)cc1	.	76	.	.
CCCN(CCC)CCCNC(=O)c1cc2c(-c3ccc(OC)c(OC)c3)nn(C)c2s1	/	/	83.0	/
CNC(=S)NCCN1C(=O)S/C(=C\c2cccnc2)C1=O	.	.	.	-3
CCOC(=O)c1cccc(CSc2n[nH]c(N)n2)c1	.	.	.	.
N#Cc1ccc(C(=O)N2CCCSC2=NCCc2ccccc2)cc1	.	.	.	.
COc1ccc(-c2csc3c(C#N)c(C)cc(=O)n23)cc1	.	.	.	.
SMILES	MenB inh	Mtb MbtI inh	Polio RdRp inh	AID504770
CCn1c(CCC(=O)O)nc2cc(S(N)(=O)=O)ccc21	.	.	64	.
CCOC(=O)c1c(C)[nH]c(C)c1S(=O)(=O)N1CCCC(C(=O)Nc2ccccc2OCC)C1 (stereo not drawn)	/	/	-7.0	/
Clc1ccc(Nc2nnns2)cc1	.	58.8	.	.
Cc1ccc(C)c(C(=O)NCC(C)C)c1	.	.	.	.
S=c1nc(-c2cccs2)[nH][nH]1	.	.	69.0	.
C[C@@H]1NCCc2cc(O)c(O)cc21	.	76	.	/
O=C(O)c1nn(CCO)c(=O)c2ccccc12	.	.	.	.
Cc1ccccc1N1C(=O)Cc2ccccc2C1=O	.	.	48.0	.
COc1cccc(NC(=O)Cn2ccc3c(OC)cccc3c2=O)c1	.	.	.	.
O=C1CCCC1Sc1nnc(-c2ccncc2)n1-c1ccc(F)cc1 (stereo not drawn)	.	.	.	.
Cc1ccc(N2C(=O)C=CC2=O)cc1	.	100	.	.
CC(C)CCN1COc2ccc3c4c(oc3c2C1)C(=O)c1ccccc1C4=O	.	.	.	.
N#Cc1cc(Cl)c2c(c1)OCCCO2	.	.	.	.
COc1ccc(NC(=S)NN)cc1Cl	.	92	.	.
CCc1ccccc1NC(=O)CN1CCN(Cc2ccccc2C)S1(=O)=O	.	.	.	-3.5
CCN(CC)Cc1cc(O)c(CN(CC)CC)cc1O	/	94.5	.	.
CCc1ccc(N2C(=O)CC(Sc3ccccc3N)C2=O)cc1 (stereo not drawn)	.	.	.	.
Cc1onc(-c2c(Cl)cccc2Cl)c1NC(=O)Oc1ccc(CC#N)cc1	.	.	.	.
CCO/C=C1/C(=O)N(Cc2ccc(OC)cc2)C(=O)c2ccccc21	.	.	36	.
Cc1c(N=Cc2cc(Br)cc(Br)c2O)cccc1C(=O)O	.	.	88	.

Source: PubChem (ICCB-Longwood Screening Facility, Harvard Medical School)
